Measurements as given in article PMC11006913.
Positions count from the first letter of the chain named.

Assays:
Assay in all cases: PBM; 200 nM protein, PBS
Conditions in all cases: dsDNA, one strand shown
HOXA7 [1] = target: HOXA7 (Homo sapiens, UniProt P31268 116-202)
HOXA7 [2] = target: HOXA7 (Homo sapiens, UniProt P31268 116-202, W177C)
HOXC10 [3] = target: HOXC10 (Homo sapiens, UniProt Q9NYD6 254-340)
NKX2-4 = target: T1, NKX2-4 (Homo sapiens, UniProt Q9H2Z4 175-261, T231S)
T1 sequence: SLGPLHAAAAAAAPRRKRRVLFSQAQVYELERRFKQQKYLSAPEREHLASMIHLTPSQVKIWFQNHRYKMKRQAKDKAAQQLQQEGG

NKX2-6 [4] = target: T2, NKX2-6 (Homo sapiens, UniProt A6NCS4 118-204, R150C)
T2 sequence: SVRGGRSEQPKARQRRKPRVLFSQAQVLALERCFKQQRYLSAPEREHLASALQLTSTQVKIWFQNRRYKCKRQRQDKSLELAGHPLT

NKX2-6 [5] = target: T3, NKX2-6 (Homo sapiens, UniProt A6NCS4 118-204, F151L)
T3 sequence: T2 sequence with C33R, F34L

NKX3-2 [6] = target: NKX3-2 (Homo sapiens, UniProt P78367 192-278, P234S)
NKX3-2 [7] = target: NKX3-2 (Homo sapiens, UniProt P78367 192-278)
ALX3 [8] = target: ALX3 (Homo sapiens, UniProt O95076 139-225, N203Q)
HOXC10 [9] = target: HOXC10 (Homo sapiens, UniProt Q9NYD6 254-340, K271E)
ALX3 [10] = target: ALX3 (Homo sapiens, UniProt O95076 139-225)
ALX3 [11] = target: ALX3 (Homo sapiens, UniProt O95076 139-225, L168Q)
ALX3 [12] = target: ALX3 (Homo sapiens, UniProt O95076 139-225, L168V)
ALX3 [13] = target: ALX3 (Homo sapiens, UniProt O95076 139-225, N203S)
ALX3 (Homo sapiens, UniProt O95076 139-225, N203S), sequence (O95076 139-225 N203S): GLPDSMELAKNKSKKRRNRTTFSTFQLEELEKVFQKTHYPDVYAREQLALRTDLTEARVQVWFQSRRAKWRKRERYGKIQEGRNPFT

HOXC10 (Homo sapiens, UniProt Q9NYD6 254-340), sequence (Q9NYD6 254-340): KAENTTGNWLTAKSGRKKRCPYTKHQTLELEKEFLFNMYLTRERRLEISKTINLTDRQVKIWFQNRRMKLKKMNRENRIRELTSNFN
HOXA7 (Homo sapiens, UniProt P31268 116-202), sequence (P31268 116-202): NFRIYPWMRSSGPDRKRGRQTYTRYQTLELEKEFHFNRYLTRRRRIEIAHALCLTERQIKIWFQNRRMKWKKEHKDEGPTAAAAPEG
HOXA7 (Homo sapiens, UniProt P31268 116-202, W177C), sequence (P31268 116-202 W177C): as the sequence (P31268 116-202) above, with W62C counted along it
ALX3 (Homo sapiens, UniProt O95076 139-225, L168V), sequence (O95076 139-225 L168V): as the sequence (O95076 139-225 N203S) above, with L30V, S65N counted along it
ALX3 (Homo sapiens, UniProt O95076 139-225, N203Q), sequence (O95076 139-225 N203Q): as the sequence (O95076 139-225 N203S) above, with S65Q counted along it
ALX3 (Homo sapiens, UniProt O95076 139-225), sequence (O95076 139-225): as the sequence (O95076 139-225 N203S) above, with S65N counted along it
NKX3-2 (Homo sapiens, UniProt P78367 192-278), sequence (P78367 192-278): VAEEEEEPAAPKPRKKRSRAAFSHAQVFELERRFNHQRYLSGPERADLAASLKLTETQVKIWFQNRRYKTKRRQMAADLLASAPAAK
ALX3 (Homo sapiens, UniProt O95076 139-225, L168Q), sequence (O95076 139-225 L168Q): as the sequence (O95076 139-225 N203S) above, with L30Q, S65N counted along it
HOXC10 (Homo sapiens, UniProt Q9NYD6 254-340, K271E), sequence (Q9NYD6 254-340 K271E): as the sequence (Q9NYD6 254-340) above, with K18E counted along it
NKX3-2 (Homo sapiens, UniProt P78367 192-278, P234S), sequence (P78367 192-278 P234S): as the sequence (P78367 192-278) above, with P43S counted along it

## CACGGAAG
HOXA7 [1]
  binding signal: 8.42 upbm affinity estimate (log intensity, higher = more binding, comparable within an allelic series)
HOXA7 [2]
  binding signal: 8.45 upbm affinity estimate (log intensity, higher = more binding, comparable within an allelic series)

## TGAGAGCA
HOXA7 [1]
  binding signal: 8.62 upbm affinity estimate (log intensity, higher = more binding, comparable within an allelic series)
HOXA7 [2]
  binding signal: 8.54 upbm affinity estimate (log intensity, higher = more binding, comparable within an allelic series)

## GGTTATAC
HOXC10 [3]
  binding signal: 10.8 upbm affinity estimate (log intensity, higher = more binding, comparable within an allelic series)

## CTTTTTTA
HOXC10 [3]
  binding signal: 11.2 upbm affinity estimate (log intensity, higher = more binding, comparable within an allelic series)

## AAATTACG
HOXA7 [1]
  binding signal: 10.3 upbm affinity estimate (log intensity, higher = more binding, comparable within an allelic series)
HOXA7 [2]
  binding signal: 8.82 upbm affinity estimate (log intensity, higher = more binding, comparable within an allelic series)

## CCTTCGAC
HOXA7 [1]
  binding signal: 8.4 upbm affinity estimate (log intensity, higher = more binding, comparable within an allelic series)
HOXA7 [2]
  binding signal: 8.45 upbm affinity estimate (log intensity, higher = more binding, comparable within an allelic series)

## GGAACTCA
HOXA7 [1]
  binding signal: 8.54 upbm affinity estimate (log intensity, higher = more binding, comparable within an allelic series)
HOXA7 [2]
  binding signal: 8.56 upbm affinity estimate (log intensity, higher = more binding, comparable within an allelic series)

## AGCTCGGA
HOXA7 [1]
  binding signal: 8.37 upbm affinity estimate (log intensity, higher = more binding, comparable within an allelic series)
HOXA7 [2]
  binding signal: 8.35 upbm affinity estimate (log intensity, higher = more binding, comparable within an allelic series)

## GGCGGTCA
HOXA7 [1]
  binding signal: 8.58 upbm affinity estimate (log intensity, higher = more binding, comparable within an allelic series)
HOXA7 [2]
  binding signal: 8.5 upbm affinity estimate (log intensity, higher = more binding, comparable within an allelic series)

## AACAATCA
HOXC10 [3]
  binding signal: 10.9 upbm affinity estimate (log intensity, higher = more binding, comparable within an allelic series)

## CGTCCACC
HOXA7 [1]
  binding signal: 8.57 upbm affinity estimate (log intensity, higher = more binding, comparable within an allelic series)
HOXA7 [2]
  binding signal: 8.48 upbm affinity estimate (log intensity, higher = more binding, comparable within an allelic series)

## GCACTTTA
NKX2-4
  binding signal: 12.8 upbm affinity estimate (log intensity, higher = more binding, comparable within an allelic series)
NKX2-6 [4]
  binding signal: 11.7 upbm affinity estimate (log intensity, higher = more binding, comparable within an allelic series)
NKX2-6 [5]
  binding signal: 10.7 upbm affinity estimate (log intensity, higher = more binding, comparable within an allelic series)
NKX3-2 [6]
  binding signal: 12.5 upbm affinity estimate (log intensity, higher = more binding, comparable within an allelic series)
NKX3-2 [7]
  binding signal: 12.6 upbm affinity estimate (log intensity, higher = more binding, comparable within an allelic series)

## ATTCGTAA
HOXC10 [3]
  binding signal: 10.8 upbm affinity estimate (log intensity, higher = more binding, comparable within an allelic series)

## AGTAGTTA
HOXA7 [1]
  binding signal: 10 upbm affinity estimate (log intensity, higher = more binding, comparable within an allelic series)
HOXA7 [2]
  binding signal: 8.75 upbm affinity estimate (log intensity, higher = more binding, comparable within an allelic series)

## GGGTACCC
HOXA7 [1]
  binding signal: 8.53 upbm affinity estimate (log intensity, higher = more binding, comparable within an allelic series)
HOXA7 [2]
  binding signal: 8.44 upbm affinity estimate (log intensity, higher = more binding, comparable within an allelic series)

## AGATATGG
HOXC10 [3]
  binding signal: 10.7 upbm affinity estimate (log intensity, higher = more binding, comparable within an allelic series)

## TAGTTTAA
HOXA7 [1]
  binding signal: 9.76 upbm affinity estimate (log intensity, higher = more binding, comparable within an allelic series)
HOXA7 [2]
  binding signal: 8.8 upbm affinity estimate (log intensity, higher = more binding, comparable within an allelic series)

## GTCATGAA
HOXC10 [3]
  binding signal: 10.8 upbm affinity estimate (log intensity, higher = more binding, comparable within an allelic series)

## AGCCGCTG
HOXA7 [1]
  binding signal: 8.52 upbm affinity estimate (log intensity, higher = more binding, comparable within an allelic series)
HOXA7 [2]
  binding signal: 8.43 upbm affinity estimate (log intensity, higher = more binding, comparable within an allelic series)

## AGGTCAGA
HOXA7 [1]
  binding signal: 8.56 upbm affinity estimate (log intensity, higher = more binding, comparable within an allelic series)
HOXA7 [2]
  binding signal: 8.58 upbm affinity estimate (log intensity, higher = more binding, comparable within an allelic series)

## CCTCGAGG
HOXA7 [1]
  binding signal: 8.59 upbm affinity estimate (log intensity, higher = more binding, comparable within an allelic series)
HOXA7 [2]
  binding signal: 8.59 upbm affinity estimate (log intensity, higher = more binding, comparable within an allelic series)

## GATGTTAA
HOXC10 [3]
  binding signal: 10.8 upbm affinity estimate (log intensity, higher = more binding, comparable within an allelic series)

## ACCTCGCT
HOXA7 [1]
  binding signal: 8.51 upbm affinity estimate (log intensity, higher = more binding, comparable within an allelic series)
HOXA7 [2]
  binding signal: 8.51 upbm affinity estimate (log intensity, higher = more binding, comparable within an allelic series)

## CGACTAGC
HOXA7 [1]
  binding signal: 8.47 upbm affinity estimate (log intensity, higher = more binding, comparable within an allelic series)
HOXA7 [2]
  binding signal: 8.47 upbm affinity estimate (log intensity, higher = more binding, comparable within an allelic series)

## ATATTGTA
HOXA7 [1]
  binding signal: 9.55 upbm affinity estimate (log intensity, higher = more binding, comparable within an allelic series)
HOXA7 [2]
  binding signal: 8.9 upbm affinity estimate (log intensity, higher = more binding, comparable within an allelic series)

## ATGCCATA
HOXC10 [3]
  binding signal: 11 upbm affinity estimate (log intensity, higher = more binding, comparable within an allelic series)

## AAATGGTA
HOXC10 [3]
  binding signal: 10.9 upbm affinity estimate (log intensity, higher = more binding, comparable within an allelic series)

## TATGCGCA
HOXC10 [3]
  binding signal: 10.8 upbm affinity estimate (log intensity, higher = more binding, comparable within an allelic series)

## CAAATAAA
HOXC10 [3]
  binding signal: 11.4 upbm affinity estimate (log intensity, higher = more binding, comparable within an allelic series)

## CCTTATAA
HOXA7 [1]
  binding signal: 9.62 upbm affinity estimate (log intensity, higher = more binding, comparable within an allelic series)
HOXA7 [2]
  binding signal: 8.88 upbm affinity estimate (log intensity, higher = more binding, comparable within an allelic series)

## CCTGGGAC
HOXC10 [3]
  binding signal: 9.91 upbm affinity estimate (log intensity, higher = more binding, comparable within an allelic series)
ALX3 [8]
  binding signal: 7.73 upbm affinity estimate (log intensity, higher = more binding, comparable within an allelic series)
HOXC10 [9]
  binding signal: 9.99 upbm affinity estimate (log intensity, higher = more binding, comparable within an allelic series)
ALX3 [10]
  binding signal: 7.73 upbm affinity estimate (log intensity, higher = more binding, comparable within an allelic series)
ALX3 [11]
  binding signal: 7.73 upbm affinity estimate (log intensity, higher = more binding, comparable within an allelic series)
ALX3 [12]
  binding signal: 7.7 upbm affinity estimate (log intensity, higher = more binding, comparable within an allelic series)
ALX3 [13]
  binding signal: 7.68 upbm affinity estimate (log intensity, higher = more binding, comparable within an allelic series)
